Laboratory results as given in PubChem BioAssay (NCATS).
Inconclusive results are not listed. A call without a number means that no potency is given here. Values without a mark were called inactive. Activity calls are given as the source filed them. The call rests on the fitted dose curve; in most records, active means well fitted curve in the direction sought with a large enough effect; inconclusive means small, poorly fitted or top-dose-only effect, or another doubt; inactive means no such curve, though single readings can be large; an effect the other way counts as inactive or inconclusive.

Tests used:
[1] = biological target: Rap guanine nucleotide exchange factor 3 (Homo sapiens) (UniProt O95398); assay: Confirmatory qHTS for antagonist of cAMP-regulated guanine nucleotide exchange factor 3 (EPAC1) (AID 1645880); settings: EPAC1 Rap1B-BODIPY-GDP exchange, fluorescence; series mostly up to 115 µM; further: nearly all actives have a fitted effect of over 55% in size; further: potency means the concentration at half of the fitted maximal effect
Chain of Rap guanine nucleotide exchange factor 3 (Homo sapiens) (O95398 whole entry, looked up): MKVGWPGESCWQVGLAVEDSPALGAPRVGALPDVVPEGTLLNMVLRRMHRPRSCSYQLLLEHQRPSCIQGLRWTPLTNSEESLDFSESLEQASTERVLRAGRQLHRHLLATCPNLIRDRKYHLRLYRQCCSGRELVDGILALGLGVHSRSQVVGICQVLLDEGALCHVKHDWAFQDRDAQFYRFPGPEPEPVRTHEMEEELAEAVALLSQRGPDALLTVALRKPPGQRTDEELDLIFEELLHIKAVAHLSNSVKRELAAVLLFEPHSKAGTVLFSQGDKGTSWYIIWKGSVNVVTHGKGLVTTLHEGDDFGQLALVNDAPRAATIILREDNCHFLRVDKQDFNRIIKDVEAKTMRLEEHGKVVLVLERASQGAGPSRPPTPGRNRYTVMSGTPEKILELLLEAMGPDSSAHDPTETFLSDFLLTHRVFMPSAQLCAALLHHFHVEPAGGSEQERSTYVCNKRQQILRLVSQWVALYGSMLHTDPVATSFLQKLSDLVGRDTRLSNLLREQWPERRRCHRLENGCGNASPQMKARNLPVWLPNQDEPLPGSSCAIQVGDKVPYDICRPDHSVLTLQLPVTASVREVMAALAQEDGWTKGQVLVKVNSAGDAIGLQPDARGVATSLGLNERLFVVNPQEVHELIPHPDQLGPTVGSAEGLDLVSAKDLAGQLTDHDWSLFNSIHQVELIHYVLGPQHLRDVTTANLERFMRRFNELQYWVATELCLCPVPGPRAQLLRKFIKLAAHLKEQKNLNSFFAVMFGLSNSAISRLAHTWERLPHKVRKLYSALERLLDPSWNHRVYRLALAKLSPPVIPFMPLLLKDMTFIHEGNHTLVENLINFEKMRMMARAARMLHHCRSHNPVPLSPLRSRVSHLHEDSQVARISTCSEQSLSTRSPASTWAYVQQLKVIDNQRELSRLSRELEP
In short: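 Released BODIPY-GDP fluoresces less than Rap1-bound BODIPY-GDP; the signal is followed at 480/540 nm at 5-min intervals over 30 min, after 5 min at room temperature. Reactions contain 100 nM EPAC1, 250 nM RAP1B-BODIPY-GDP and 50 uM GDP; results are normalized to ATA and DMSO.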

[2] = biological target: Rap guanine nucleotide exchange factor 3 (Homo sapiens) (UniProt O95398); assay: Confirmatory qHTS for agonist of cAMP-regulated guanine nucleotide exchange factor 3 (EPAC1) (AID 1645881); settings: EPAC1 Rap1B BODIPY-GDP exchange fluorescence; series mostly up to 154 µM;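 further: EPAC1 catalysed release of BODIPY-GDP from Rap1B seen as fluorescence loss; nearly all actives have a fitted effect of over 75% in size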
[3] = biological target: Rap guanine nucleotide exchange factor 4 (Homo sapiens) (UniProt Q8WZA2); assay: Confirmatory qHTS for agonist of cAMP-regulated guanine nucleotide exchange factor 4 (EPAC2) (AID 1645884); settings: EPAC2 GEF activity, Rap1B-BODIPY-GDP fluorescence; series mostly up to 154 µM;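 further: nucleotide exchange releases bodipy-GDP from Rap1 and this lowers its fluorescence; nearly all actives have a fitted effect of over 65% in size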
Chain of Rap guanine nucleotide exchange factor 4 (Homo sapiens) (Q8WZA2 whole entry, looked up): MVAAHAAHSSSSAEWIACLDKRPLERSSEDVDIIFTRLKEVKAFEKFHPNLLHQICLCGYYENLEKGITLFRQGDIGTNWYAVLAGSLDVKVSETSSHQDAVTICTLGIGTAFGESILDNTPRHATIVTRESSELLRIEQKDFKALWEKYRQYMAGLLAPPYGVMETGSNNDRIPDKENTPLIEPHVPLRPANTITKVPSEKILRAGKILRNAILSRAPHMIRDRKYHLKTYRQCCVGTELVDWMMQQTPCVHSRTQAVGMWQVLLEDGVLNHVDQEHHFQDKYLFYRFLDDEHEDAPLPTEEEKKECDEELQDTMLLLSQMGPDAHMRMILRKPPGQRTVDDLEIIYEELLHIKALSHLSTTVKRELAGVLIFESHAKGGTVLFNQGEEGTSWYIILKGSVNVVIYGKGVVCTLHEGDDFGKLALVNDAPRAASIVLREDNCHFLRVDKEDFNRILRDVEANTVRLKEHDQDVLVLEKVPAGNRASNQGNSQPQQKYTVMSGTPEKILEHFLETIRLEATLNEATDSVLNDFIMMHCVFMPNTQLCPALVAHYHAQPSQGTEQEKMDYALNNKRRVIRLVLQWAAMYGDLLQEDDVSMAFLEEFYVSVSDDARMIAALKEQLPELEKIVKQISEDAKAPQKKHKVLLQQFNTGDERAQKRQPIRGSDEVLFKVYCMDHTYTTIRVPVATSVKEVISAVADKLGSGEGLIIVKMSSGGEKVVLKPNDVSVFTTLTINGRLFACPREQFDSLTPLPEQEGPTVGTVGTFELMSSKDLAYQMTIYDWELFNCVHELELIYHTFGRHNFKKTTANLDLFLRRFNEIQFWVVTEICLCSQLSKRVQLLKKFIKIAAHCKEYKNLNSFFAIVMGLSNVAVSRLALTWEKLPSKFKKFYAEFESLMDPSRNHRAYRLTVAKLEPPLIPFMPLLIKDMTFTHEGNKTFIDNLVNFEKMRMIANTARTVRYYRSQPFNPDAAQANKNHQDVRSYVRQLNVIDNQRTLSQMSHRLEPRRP

[4] = biological target: Rap guanine nucleotide exchange factor 4 (Homo sapiens) (UniProt Q8WZA2); assay: Confirmatory qHTS for antagonist of cAMP-regulated guanine nucleotide exchange factor 4 (EPAC2) (AID 1645885); settings: EPAC2 Rap1B-BODIPY-GDP exchange fluorescence, biochemical; series mostly up to 12.7 µM; further: nearly all actives have a fitted effect of over 25% in size; further: potency means the concentration at half of the fitted maximal effect
[5] = biological target: Rap guanine nucleotide exchange factor 3 (Homo sapiens) (UniProt O95398); assay: Counterscreen qHTS for antagonist of cAMP-regulated guanine nucleotide exchange factor 3 (EPAC1) (AID 1645888); settings: Rap1B-BODIPY-GDP nucleotide exchange, fluorescence; series mostly up to 154 µM
In short: (§1)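 Rap1B–BODIPY-GDP (250 nM) with 50 uM GDP; compounds pin-transferred to 9.74 nM–152 uM final (activator) or from 7.32 nM upwards (inhibitor). Fluorescence Ex/Em 480/540 nm read at 5 and 30 min, then after adding cAMP or buffer, at room temperature.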

[6] = biological target: Rap guanine nucleotide exchange factor 3 (Homo sapiens) (UniProt O95398); assay: Counterscreen qHTS for agonist of cAMP-regulated guanine nucleotide exchange factor 3 (EPAC1) (AID 1645889); settings: EPAC1 Rap1B-BODIPY-GDP exchange, fluorescence; series mostly up to 154 µM; further: nearly all actives have a fitted effect of over 40% in size; further: potency means the concentration at half of the fitted maximal effect
In short: as §1

SMILES | Potency [1] | Potency [2] | Potency [3] | Potency [4] | Potency [5] | Potency [6] | activation [3] | activity change, negative = inhibition [5] | activation [6] | outcome [4]
O=C(c1ccccc1[N+](=O)[O-])N1CCN(c2ccc(N3CCOCC3)nn2)CC1 | inactive | inactive | inactive | inactive | inactive | inactive |  |  |  | 
Cc1ccc(-c2csc(N=C(N)N)n2)cc1 | inactive | inactive |  | inactive |  |  | 2.77% [at 17.1 µM, percent relative to cAMP agonist control] | -10% [at 30.8 µM] | 9.63% [at 30.8 µM] | 
O=C1C=C(N2CCOCC2)c2ccccc2C1=O | 39.8 µM (active) | inactive |  | inactive |  |  | -3.17% [at 17.1 µM, percent relative to cAMP agonist control] | -11.6% [at 30.8 µM] | 26.3% [at 30.8 µM] | 
CC(C)(C)C(=O)Nc1ccc2nc(SCC(=O)N3CCc4ccccc43)sc2c1 | inactive | inactive | inactive | inactive | inactive | inactive |  |  |  | 
CCOC(=O)c1ccccc1NC(=S)N1CCC(N2CCCCC2)CC1 | inactive | inactive | inactive | inactive | inactive | inactive |  |  |  | 
N#Cc1c(-c2ccccc2)nc(SCc2cccc(C(F)(F)F)c2)[nH]c1=O | 26.9 µM (active) | inactive | inactive | 75.7 µM (active) | inactive | inactive |  |  |  | 
COc1ccc(NC(=O)CS(=O)(=O)Cc2ccccc2)c([N+](=O)[O-])c1 | inactive | inactive |  | inactive |  |  | 7.06% [at 17.1 µM, percent relative to cAMP agonist control] | -9.05% [at 30.8 µM] | 8.04% [at 30.8 µM] | 
CCOC(=O)CN1C(=O)c2ccccc2Sc2ncccc21 | inactive | inactive |  | inactive | inactive | inactive | 0% [at 17.1 µM, percent relative to cAMP agonist control] |  |  | 
COc1ccc2nc(N3CCN(C(=O)C4CC4)CC3)sc2c1 | inactive | inactive | inactive |  | inactive | inactive |  |  |  | inactive [at 12.7 µM]
O=C(Nc1sc(-c2ccccc2)cc1C(=O)O)c1ccccc1 | 75.7 µM (active) | inactive | inactive | inactive | inactive | inactive |  |  |  | 
Cc1ccc(NC(=O)CN2C(=O)N/C(=C/c3ccccc3OCc3cccc(C(=O)O)c3)C2=O)cc1 | 31.6 µM (active) | inactive |  | inactive |  |  | -10.8% [at 17.1 µM, percent relative to cAMP agonist control] | -1.86% [at 30.8 µM] | 5.98% [at 30.8 µM] | 
CN[C@@H](CO)C(=O)NC[C@H]1O[C@@H](n2cnc3c(N)ncnc32)[C@H](O)[C@@H]1O | inactive | inactive | inactive | inactive | inactive | inactive |  |  |  | 
CCOc1cc(C(=O)Nc2ccc3c(c2)n(C)c(=O)c(=O)n3C)cc(OCC)c1OCC | inactive | inactive | inactive |  | inactive | inactive |  |  |  | inactive [at 12.7 µM]
Cc1cc(=O)n(C2CCS(=O)(=O)C2)[nH]1 (stereo unspecified) | inactive | inactive | inactive | inactive | inactive | 4.47 µM (active) |  |  |  | 
Cc1ccc(NC(=O)N2CCN(c3nnc(C)c4c(C)n(-c5ccc(Cl)cc5)nc34)CC2)c(C)c1 | inactive | inactive | inactive | inactive | inactive | inactive |  |  |  | 
CC1(C(=O)NS(=O)(=O)c2ccc(C#N)cc2)CCN1C(=O)C1(c2ccccc2)CCCC1 (stereo unspecified) | 37.9 µM (active) | inactive | inactive | 33.8 µM (active) | inactive | inactive |  |  |  | 
COC(=O)c1sc(-c2ccccc2)cc1NC(C)=O | inactive | inactive |  | inactive |  |  | 3.04% [at 17.1 µM, percent relative to cAMP agonist control] | 7.63% [at 30.8 µM] | 9.28% [at 30.8 µM] | 
Cc1cc2[nH]c(=O)c(=O)[nH]c2cc1S(=O)(=O)Nc1cccc(Cl)c1 | 42.6 µM (active) | inactive | inactive | inactive | inactive | inactive |  |  |  | 

SMILES | Potency [1] | Potency [2] | Potency [3] | Potency [4] | Potency [5] | Potency [6] | activation [3] | activity change, negative = inhibition [5] | activation [6] | outcome [4]
Cc1cccc(NC(=O)CN2C(=O)S/C(=C\c3ccc(O)c([N+](=O)[O-])c3)C2=O)c1 | 23.9 µM (active) | inactive | inactive | inactive | inactive | inactive |  |  |  | 
COc1ccccc1N1CC(C(=O)Nc2cc(C(F)(F)F)ccc2N2CCCC2)CC1=O (stereo unspecified) | inactive | inactive |  | inactive |  |  | 9.01% [at 17.1 µM, percent relative to cAMP agonist control] | -8.33% [at 30.8 µM] | 9.96% [at 30.8 µM] | 
Cc1ccc(S(=O)(=O)Nc2ccccc2N2CCCCC2)cc1 | inactive | inactive |  | inactive |  |  | 1.85% [at 17.1 µM, percent relative to cAMP agonist control] | -22.5% [at 30.8 µM] | 18.9% [at 30.8 µM] | 
O=C(c1ccc2c(c1)N(Cc1ccccc1)CCS2)N1CCCCC1 | inactive | inactive | inactive | inactive | inactive | inactive |  |  |  | 
Fc1cccc(Cc2c(-c3ccccc3)nc3ccc(Cl)cn23)c1 | inactive | inactive | inactive | inactive | inactive | inactive |  |  |  | 
Cc1ccc(-c2csc(NC(=O)c3ccc(Br)cc3)c2C(=O)O)cc1 | 33.8 µM (active) | inactive | inactive | inactive | inactive | inactive |  |  |  | 
CCOc1ccc(CCNC(=O)c2cccc(S(=O)(=O)N3CCCCC3)c2)cc1OCC | inactive | inactive | inactive | inactive | inactive | inactive |  |  |  | 
O=C(O)C(c1ccccc1)N1C(=O)/C(=C\c2ccc(O)c(O)c2)SC1=S (stereo unspecified) | 6.75 µM (active) | inactive | inactive | 21.3 µM (active) | inactive | inactive |  |  |  | 
C(=N\N1CCN(C(c2ccccc2)c2ccccc2)CC1)/c1ccc2c(c1)OCO2 | inactive | inactive | inactive | 84.9 µM (active) | inactive | inactive |  |  |  | 
CC1=C(C(=O)NC2CCC(C)CC2)C2(CCC(C)CC2)OC1=O (stereo unspecified) | inactive | inactive |  | inactive |  |  | 1.07% [at 17.1 µM, percent relative to cAMP agonist control] | -11.5% [at 30.8 µM] | -0.546% [at 30.8 µM] | 
O=C(O)c1ccccc1NS(=O)(=O)c1ccc(N/N=C/c2ccc(O)c(O)c2)c([N+](=O)[O-])c1 | 8.91 µM (active) | inactive |  | inactive |  |  | -3.03% [at 17.1 µM, percent relative to cAMP agonist control] | -1.88% [at 30.8 µM] | 24.6% [at 30.8 µM] | 
Cc1[nH]c2ccccc2c1C(C[N+](=O)[O-])c1cccs1 (stereo unspecified) | inactive | inactive |  | inactive |  |  | 5.2% [at 17.1 µM, percent relative to cAMP agonist control] | -10.6% [at 30.8 µM] | 46.2% [at 30.8 µM] | 
CN(C)S(=O)(=O)N1CCN(S(=O)(=O)N(C)C)CC1 | inactive | inactive |  | inactive |  |  | 5.89% [at 17.1 µM, percent relative to cAMP agonist control] | -14.8% [at 30.8 µM] | 1.25% [at 30.8 µM] | 
COc1cc(/C=C2\SC(=S)N(NS(=O)(=O)c3ccc(C)cc3)C2=O)cc(OC)c1OC | 26.9 µM (active) | inactive | inactive | 33.8 µM (active) | inactive | inactive |  |  |  | 
O=C(Nc1cccc(C(F)(F)F)c1)c1cccc(NS(=O)(=O)c2ccc(O)c(C(=O)O)c2)c1 | 60.1 µM (active) | inactive | inactive | inactive | inactive | inactive |  |  |  | 
COC(=O)C(C)N(C(=O)c1ccc(Cl)cc1)c1c(C)cccc1C (stereo unspecified) | inactive | inactive | inactive | inactive | inactive | inactive |  |  |  | 
COc1ccc(/C=C(/NC(=O)c2ccccc2)C(=O)N/N=C/c2ccncc2)c(OC)c1 | inactive | inactive |  | inactive |  |  | 2.49% [at 17.1 µM, percent relative to cAMP agonist control] | 28.5% [at 30.8 µM] | 12.1% [at 30.8 µM] | 
C/C(=C\C(=O)c1ccccc1)Nc1ccc(O)cc1 | inactive | inactive |  | inactive |  |  | 3.61% [at 17.1 µM, percent relative to cAMP agonist control] | -14.8% [at 30.8 µM] | 29.9% [at 30.8 µM] | 
